Records with an inconclusive call do not appear. Entries that show only a call come without a potency. Values without a mark were called inactive. Calls of active or inactive are those of the source. Calls come from the whole dose curve; as a rule, active = well fitted cell-killing curve with a large enough effect in the repeat runs; inconclusive = weak or mixed curves, or effect the other way; inactive = flat fitted curve, though single readings scatter.
test: qHTS assay to identify small molecule antagonists of the estrogen receptor alpha (ER-alpha) signaling pathway using the BG1 cell line in the presence of 0.1 nM 17-beta-estradiol - cell viability counter screen (AID 1259241); conditions: VM7Luc4E2 (BG1) viability, CellTiter-Fluor protease, 22 h, 0.1 nM estradiol agonist added; series mostly up to 92.4 µM; note: nearly all actives have a fitted effect of over 40% in size
Excerpt: National Center for Advancing Translational Sciences [NCATS]
NIH Chemical Genomics Center [NCGC]
U.S. Environmental Protection Agency [EPA]
National Institutes of Environmental Health Sciences [NIEHS]
National Toxicology Program [NTP]
U.S. Food and Drug Administration [FDA]
Estrogen receptor (ER), a member of the nuclear hormone receptor plays an important role in development, metabolic homeostasis and reproduction. Two subtypes of ER, ER-alpha and ER-beta, have similar expression patterns with some uniqueness in both types. Endocrine disrupting chemicals (EDCs) and their interactions with steroid hormone receptors like ER causes disruption of normal endocrine function. Therefore, it is important to understand the effect of environmental chemicals in ER signaling pathway. For identifying ER antagonists, VM7Luc4E2 cell line was used to screen against Tox21 compound libraries.
VM7Luc4E2 cell line (provided by Denison MS, University of California) endogenously express full-length ER-alpha and is stably transfected with a plasmid containing four estrogen responsive elements (ERE) upstream of a luciferase reporter gene. The current screening for identification of ER-alpha inhibitors against Tox21 compound libraries used lower concentration (0.1 nM) of 17beta-Estradiol as a stimulator. The cytotoxicity of the Tox21 compound libraries against VM7Luc4E2 cell line was tested by measuring live-cell protease activity using CellTiter-Fluor assay in the same wells.
Tox21 Assay Protocol Summary:
VM7Luc4E2 cells were cultured in phenol red free assay medium containing 10% charcoal stripped FBS for 5 days prior to the assay. The cells were dispensed at 4,000 cells/well in 4 uL of assay medium into white wall/solid-bottom 1536-well plates (Corning Life Sciences, Corning, NY) using a Multidrop Combi (ThermoFisher Scientific, Waltham, MA) dispenser. After the assay plates were incubated at 37C and 5% CO2 for 24 hr, 23 nL of compounds dissolved in DMSO, positive controls or DMSO only was transferred to the assay plates by a Pintool station (Kalypsys, San Diego, CA). The transfer of compounds was followed by the addition of 1 uL of 0.1 nM (final concentration) agonist (17beta-Estradiol)/assay medium using a Flying Reagent Dispenser (FRD, Aurora Discovery, San Diego, CA). The plates were incubated at 37C and 5% CO2 for 22 hr. For cytotoxicity assay, 1 uL of CellTiter-Fluor reagent (Promega Corporation, Madison, WI) was added to each well using the FRD and after 30 min incubation at 37C and 5% CO2, The fluorescence intensity was measured using ViewLux plate reader (PerkinElmer, Shelton, CT).
Potency is the fitted concentration of half-maximal effect.

Structure (SMILES)	Potency	activity change, negative = cytotoxicity
Nc1ccnc(=O)[nH]1	inactive	
CCN(CC)C(=O)C1CN2CCc3cc(OC)c(OC)cc3C2CC1OC(C)=O (stereo not given)	inactive	
CCCCCCCCCCCCCC(=O)OC	inactive	
CCC(=O)OCCC(C)CCC=C(C)C (stereo not given)	inactive	
CCCCCCCCCCCCC	inactive	
O=C(c1ccc2c(c1)C(=O)OC2=O)c1ccc2c(c1)C(=O)OC2=O	inactive	
CC(C)SCc1ccco1	inactive	
CCCOC(=O)CCCCC(=O)OCCC	inactive	
CCCCC[Si](OCC)(OCC)OCC	inactive	
CCCOCCOCCOCCO	inactive	
C=CCOCC(O)CCl (stereo not given)	inactive	
O=C1OC(=O)c2cc(Oc3ccc4c(c3)C(=O)OC4=O)ccc21	inactive	
C=CCCCCCCCCCCC		0.186% [at 8.39 µM]
COc1ccc(N=Nc2cc(C)c(N=Nc3ccc(S(=O)(=O)O)cc3)cc2OC)cc1	68.6 µM (active)	
O=S1(=O)CCCC1	inactive	
O=C(COCCOCCOCC(=O)Nc1c(I)cc(I)c(C(=O)O)c1I)Nc1c(I)cc(I)c(C(=O)O)c1I	inactive	
COCC(=O)Nc1c(I)c(C(=O)NCC(O)CO)c(I)c(C(=O)N(C)CC(O)CO)c1I (stereo not given)	inactive	
O=c1[nH]c(=O)c2[nH]c(=O)[nH]c2[nH]1		0.489% [at 8.39 µM]
CCOC(=O)OCC/C(SC(=O)OCC)=C(\C)N(C=O)Cc1cnc(C)nc1N	inactive	
CCCCC/C=C/CC(=O)OC	inactive	

Structure (SMILES)	Potency	activity change, negative = cytotoxicity
Cc1cccc(C(=O)O)c1[N+](=O)[O-]	inactive	
CCCCCCCCCOCC1CO1 (stereo not given)	inactive	
CCNC(=O)NCCCOc1cccc(CN2CCCCC2)c1	inactive	
C=CCOc1c(Br)cc(C(C)(C)c2cc(Br)c(OCC=C)c(Br)c2)cc1Br	inactive	
CC1=NN(c2ccc(S(=O)(=O)O)cc2)C(=O)C1N=Nc1ccccc1 (stereo not given)	inactive	
Cc1cccc(NC(=S)N(C)C)c1	inactive	
Nc1ccc(/C=C/c2ccc(N)cc2S(=O)(=O)O)c(S(=O)(=O)O)c1		-1.15% [at 0.349 µM]
CCC(=O)c1ccc(O)cc1	inactive	
C1=CCC(c2ccccc2)CC1 (stereo not given)	inactive	
CCN(CCC#N)c1ccccc1	inactive	
O=C(O)c1ccccc1C(=O)Nc1ccc(S(=O)(=O)Nc2nccs2)cc1	inactive	
CC(C)C(=O)c1ccccc1	inactive	
CN=C(NC#N)NCCSCc1csc(N=C(N)N)n1	inactive	
C=CCOc1cc(Cl)ccc1C(=O)NCCN(CC)CC	inactive	
CCCCCCCC[Si](OCC)(OCC)OCC	inactive	
C=C[Si](C)(C)O[Si](C)(C)C=C	inactive	
C=CCOCC(CO)(COCC=C)COCC=C	inactive	
NC(=O)C1(N2CCCCC2)CCN(CCCC(=O)c2ccc(F)cc2)CC1	inactive	
Cc1cc(O)c2c(c1)C(=O)c1cccc(O)c1C2=O	inactive	
NS(=O)(=O)c1cc2c(cc1Cl)NC(C(Cl)Cl)NS2(=O)=O (stereo not given)	inactive	

Source: PubChem BioAssay (Tox21)
